The values that follow come from PubChem BioAssay AID624252 (National Center for Advancing Translational Sciences (NCATS), 2012).

The list shows a part of the results. Inconclusive results are not listed. The source made the active and inactive calls. The call rests on the fitted dose curve; in most records, active means well fitted cell-killing curve with a large enough effect; inconclusive means small, poorly fitted or top-dose-only effect; inactive means flat fitted curve, though single readings scatter.

This assay in a line: qHTS screen for small molecules that inhibit ELG1-dependent DNA repair: Hit Confirmation with Unstimulated Viability Assay.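 Further: compound exposure lasted 16 hours before reading; nearly all actives have a fitted effect of over 55% in size.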 To be noted: cell viability counter-screen, luminescence. The source says: Cancer cells divide rapidly compared to normal cells in the body. During cell division, cancer cells need to duplicate their genome by DNA replication. The failure of genome duplication leads to cancer cells' death. Therefore, inhibitors of DNA replication could specifically kill cancer cells. Based on this concept, many chemotherapeutic agents were developed and have been used to treat cancer patients. However, there are a limited number of agents available in the clinical setting, and some of those that do exist have low efficacy and severe side effects. Therefore, if we can find the compounds that effectively block DNA replication either by directly damaging DNA or by inhibiting other cellular mechanisms, the options for cancer treatment will be broadened. With this in mind, we developed a quantitative high-throughput ELG1-luciferase reporter gene assay. Small molecules that specifically block ELG1 function in response to DNA damage can be identified by monitoring the suppression of luciferase activity. Since ELG1 defines a pathway for repairing DNA damage, agents blocking ELG1 function can be used to sensitize cancer cells to chemotherapeutic agents whose mechanism of action involves the induction of DNA damage.
NIH Molecular Libraries Probe Production Network [MLPCN]
NIH Chemical Genomics Center [NCGC]
Assay Provider: Kyungjae Myung, NHGRI, NIH
For genotoxicity screening, 2,000 cells in 4 uL/well were dispensed into white, solid-bottom 1536-well plates using a solenoid-based dispenser. 23 nL compound or DMSO vehicle were added by a pin tool, the plates were incubated 16 hr at 37 °C and 5% CO2. 5 ul ONE-Glo (Promega) was then added to each plate and following a 30 min incubation at room temperature, luciferase activity was quantified on a ViewLux CCD-based plate reader.
In general terms: In qHTS, concentration-response curves come from the screen itself.
Potency means the concentration at half of the fitted maximal effect.

In the case of `COC1CC(OC2CC[C@@]3(C=O)C4CC[C@]5(C)C(C6=CC(=O)OC6)CC[C@@]5(O)C4CC[C@]3(O)C2)OC(C)C1O` (stereo partly drawn), the Potency is 0.199 µM (active).

On to `C[C@@]12CC[C@H]3[C@@H](CC[C@]4(O)C[C@H](O)CC[C@@]34C=O)[C@]1(O)CC[C@@H]2C1=CC(=O)OC1`, for which the Potency was 0.425 µM (active).

For `CC(=O)[O][Sn]([c]1ccccc1)([c]1ccccc1)[c]1ccccc1`, the Potency is 1.41 µM (active).
